Assay results reported in PubChem BioAssay (EPA / NIEHS).
Activity calls are given as the source filed them. The calls were made as follows: active = hit-call score of the fitted dose curve at least 0.9, where 1 is the maximum; inactive = score below 0.9.

read-out: matrix metalloproteinase-3 (MMP3), MMP3 (gene 4314); experiment: LTEA_HepaRG_MMP3: Life Technologies and Expression Analysis (LTEA) Assay for matrix metalloproteinase-3 (MMP3) using HepaRG (AID 2283519); conditions: mRNA level, 48 h; actives raise or lower the signal
Procedure: LTEA_HepaRG is a cell based, multiplexed-readout assay that uses HepaRG, a human liver cell line, with measurements taken at 48 hours after chemical dosing on a 96-well plate.LTEA_HepaRG_MMP3 is one of 102 assay component(s) measured in the LTEA HepaRG cell culture assay. It is a marker of Fibrosis.Data from the assay component LTEA_HepaRG_MMP3 was analyzed into 1 endpoint. This assay endpoint, LTEA_HepaRG_MMP3, was analyzed with bidirectional fitting relative to DMSO as the negative control and baseline of activity. Using a type of inducible reporter, measures of mRNA induction for gain or loss-of-signal activity can be used to understand regulation of transcription factor activity. To generalize the intended target to other relatable targets, this assay endpoint is annotated to the protease intended target family, where the subfamily is matrix metalloproteinase.
A total of 1060 chemcials from the ToxCast library were tested in eight-point concentration-response experiments. Cell culture and cytotoxicity assays were conducted at Thermo Fisher Scientific's Custom Services facility (Madison, WI). A single lot of human HepaRG cells (Thermo Fisher Scientific, Frederick, MD) was used for the cell culture experiments. 96-well format collagen type I coated plates of human HepaRG cells were prepared using established methods. Briefly, cryopreserved HepaRG cells were thawed, plated at a density of approximately 100,000 cells/well in HepaRG Thaw, Plate, and General Purpose media (HPRG770, Thermo Fisher Scientific), and incubated for 48 hours. 0.5% DMSO was selected as vehicle control to balance the requisite need of DMSO in HepaRG cultures to maintain differentiation (for example, baseline metabolism, proportions of hepatocytes vs. cholangiocytes), while enabling further hepatic receptor pathway activation (for example, PXR and CAR) in response to chemical exposure. 48 hours after plating, the culture medium was replaced with HepaRG Serum-Free Incudtion Media. Cells were exposed to each test chemical in duplicate and maintained in CO2 incubators for another 48 hours. Chemical plates were thawed to room temperature and 200x concentrations of treatment groups were prepared. 8-point conentration-reponse curves were made with the highest exposure at 100 uM, followed by half-log dilutions, all in 0.5% DMSO. Each test plate contained variouse controls, induction positive controls (1mM phenobarbital), cytotoxicity positive controls ([…] aflatoxin B1), vehicle controls (0.5% DMSO), and total lysis controls (0.5% DMSO). Cell morphology images were taken using an Essen IncuCyte FLR automated microscope, with six 96-well plates imaged in about 24 minutes. Images were captured and exported and JPEG files. Spent culture media was transfered to black-well plates for the LDH assay, and remaining media was sorted at -80 C for later use. Cells were treated with RLT buffer and frozen until shipped for gene expression analysis. Total RNA was isolated from the cell suspension in 75 uL of Buffer RLT (Qiagen, Germantown, MD 20874) by Quintiles/Expression Analysis (Durham, NC) using a custom isolation procedure. Total RNA from each plate well was transferred to a preamplification plate. Fluidigm's 96.96 Dynamic ArrayTM (Fluidigm, Amsterdam, the Netherlands) technology was used for gene expression analyses by quantitative reverse transcription polymerase chain reaction (qRT-PCR, performed by Quintiles/Expression Analysis, Durham, NC)89. Standard TaqManTM Assays (Applied Biosystems/ThermoFisher Scientific, Foster City, CA) were used to assess the expression of 93 genes selected based on their selectivity and sensitivity to important hepatic receptors known to be modulated by environmental chemicals; importance in human hepatocyte functionality; and hepatotoxicity. […]

| SMILES | outcome | AC50 |
| --- | --- | --- |
| Cc1c(C(=O)O)c(O)cc2c1C(=O)c1c(O)c([C@@H]3O[C@H](CO)[C@@H](O)[C@H](O)[C@H]3O)c(O)c(O)c1C2=O | inactive | – |
| C[Si]1(C)O[Si](C)(C)O[Si](C)(C)O[Si](C)(C)O1 | inactive | – |
| COC(=O)c1ccc(O)cc1 | inactive | – |
| CCCCN(CCCC)CCCC | inactive | – |
| O=[N+]([O-])C(CO)(CO)CO | inactive | – |
| C[C@]12C=CC(=O)C=C1CC[C@@H]1[C@@H]2C(=O)C[C@@]2(C)[C@H]1CC[C@]2(O)C(=O)CO | inactive | – |
| CCCCCCCCCCCCCO | inactive | – |
| Cc1cc(NC(=O)C(=O)O)cc(C)c1Oc1ccc(O)c2c1CCC2 | inactive | – |
| Cc1ccc(C)c(O)c1C | inactive | – |
| COc1cc(S(=O)(=O)O)c(C)cc1N=Nc1c(O)ccc2cc(S(=O)(=O)O)ccc12 | inactive | – |
| Oc1ccc2ccccc2c1N=Nc1ccccc1 | inactive | – |
| Cc1ccc(C)c(C)c1 | inactive | – |
| C=CCc1ccc(O)c(OC)c1 | inactive | – |
| NS(=O)(=O)c1cc2c(cc1Cl)NCNS2(=O)=O | inactive | – |
| CC(=O)OCCOCCOCCOC(C)=O | inactive | – |
| CCCCc1ccc2c(n1)[C@@H](c1ccc(OC)cc1C[C@H](C)C(=O)O)[C@H](C(=O)O)[C@H]2c1ccc2c(c1)OCO2 | inactive | – |
| COc1ccc(S(=O)(=O)N2C(=O)[C@@](c3ccccc3OC)(N3C[C@H](O)C[C@H]3C(=O)N(C)C)c3cc(Cl)ccc32)c(OC)c1 | – | 50 µM (active) |
| CC1=C(/C=C/C(C)=C/C=C/C(C)=C/CO)C(C)(C)CCC1 | – | 23.1 µM (active) |
| Cc1ccc(N(C)C)cc1 | inactive | – |
| Cc1cccc(Nc2cc(Cl)nc(SCC(=O)O)n2)c1C | inactive | – |

| SMILES | outcome | AC50 |
| --- | --- | --- |
| Cc1cccc(C)c1O | inactive | – |
| c1cc(-c2ccncc2)ccn1 | – | 17.6 µM (active) |
| NC(=O)Cn1c(=O)cc(CCN2CCN(c3nccc4sccc34)CC2)c2ccc(F)cc21 | inactive | – |
| CC=Cc1ccc(O)c(OC)c1 | inactive | – |
| O=C(O)Cc1ccccc1Nc1c(Cl)cccc1Cl | inactive | – |
| CNCc1cc(F)ccc1Oc1ccc(Cl)c(Cl)c1 | – | 50 µM (active) |
| CCCCCCC(=O)OCC | inactive | – |
| CC(CO)OC(C)CO (stereo not given) (tested in a mixture with another compound) | inactive | – |
| Cc1cccc([N+](=O)[O-])c1C | inactive | – |
| NCCO | inactive | – |
| C1CCC(SSC2CCCCC2)CC1 | inactive | – |
| CN[C@H]1CC[C@@H](c2ccc(Cl)c(Cl)c2)c2ccc(S(N)(=O)=O)cc21 | – | 84.1 µM (active) |
| COc1cc(C=O)ccc1O | inactive | – |
| Cc1ccc(Cl)cc1 | inactive | – |
| CCCCCCCCCCCCCCCCCC(=O)O | inactive | – |
| CCOC(=O)CCC(=O)OCC | inactive | – |
| Cc1nc(C)nc(N2C[C@@H](C)N(c3ccnc([C@@H](C)O)n3)[C@@H](C)C2)n1 | – | 25 µM (active) |
| CC(=O)OC/C=C(\C)CCC=C(C)C | inactive | – |
| CCCCCCCCCCC | inactive | – |
| FC(F)(F)C(F)(F)C(F)(F)C(F)(F)C(F)(F)C(F)(F)CCI | inactive | – |
